Source: PubChem BioAssay AID463173 (ICCB-Longwood Screening Facility, Harvard Medical School, 2010)
Among all 52,000 compounds or so, about 1,700 (3.3%) were called active. For the sample, actives were picked, then their nearest neighbours and some compounds at random. A number with no mark means an inactive call. Rule as the data show it: active = survival mostly below about 52% (no sharp cut-off); inactive = mostly above about 56%.

Each compound was assayed on Wild type (assay: S. aureus survival, RN4220 and DeltatarO strains – OD600, teichoic acid synthesis inhibitors, primary screen (AID 463173)). Settings: S. aureus RN4220 wild type/DeltatarO growth, OD600, 18 h, hits give low values, screened at 18.75 µg/mL (by protocol).

Q: Which survival does the source give for `CCc1ccccc1NC(=O)c1ccc(Cn2nc(N3CCN(c4ccccc4)CC3)ccc2=O)o1` here?
A: 70%

Q: `CNC(=O)c1c(NC(=O)c2ccc(S(=O)(=O)N3CCCC(C)C3)cc2)sc2c1CCC2` (centres undefined) was tested. Which survival did it give?
A: 101%

Q: With `Cc1ccc(Cn2c(Cc3ccccc3)nc3ccccc32)cc1` as the compound, how does the survival read?
A: -1% (active)

Q: How did the survival turn out when `COc1ccc(-c2nc(C)c(CCNC(=O)c3cc(OC)c(OC)c(OC)c3)s2)cc1OC` was run?
A: 57%

Q: `CCOC(=O)Cn1c(=O)oc2cc(S(=O)(=O)N3CCN(c4ccc(C(C)=O)cc4)CC3)ccc21` was tested. Which survival did it give?
A: 81%

Q: Which survival does the source give for `CSc1ncc(C(=O)N2CCN(c3cccc(Cl)c3)CC2)c(C)n1` here?
A: -3% (active)

Q: `COc1cc(C(=O)OCn2c(=O)oc3ccccc32)cc(OC)c1OC` was tested. Which survival did it give?
A: 101%

Q: For `CCn1c(C(=O)NCc2ccccc2Br)cc2oc3ccccc3c21`, which survival is on record?
A: 36%

Q: How did the survival turn out when `O=C(NCCc1csc2nc(-c3ccc(F)cc3)nn12)c1ccco1` was run?
A: 126%

Q: How did the survival turn out when `CCC1=Nc2cc(C(=O)NCCN(CC)CC)ccc2Sc2ccccc21` was run?
A: 93%

Q: Which survival does the source give for `CCOc1ccc(Nc2c(S(=O)(=O)c3ccc(Cl)cc3)cnc3ccc(OCC)cc23)cc1` here?
A: 79%

Q: How did the survival turn out when `CC1CCc2onc(C(=O)N3CCN(c4cccc(C(F)(F)F)c4)CC3)c2C1` (centres undefined) was run?
A: 10% (active)

Q: How did the survival turn out when `CC1CCN(c2ccc(-c3nc(-c4ccccc4)no3)cc2[N+](=O)[O-])CC1` was run?
A: 112%

Q: For `O=C(Cn1c(=O)n(-c2ccccc2)c(=O)c2c3c(sc21)CCC3)c1ccc(Br)cc1`, which survival is on record?
A: 87%

Q: Which survival does the source give for `COc1ccc(-n2ccnc(NCc3cccs3)c2=O)cc1OC` here?
A: 80%

Q: For `CCCCSc1nnc2c(n1)OC(c1ccc(C)s1)Nc1ccccc1-2` (centres undefined), which survival is on record?
A: 56%

Q: `CC1CCN(c2nc3nonc3nc2Nc2ccc(F)cc2)CC1` was tested. Which survival did it give?
A: 103%

Q: `Cn1cc(-c2cc3n(n2)CCC(=O)N3CCCC(=O)NCc2ccc(Cl)cc2)c2ccccc21` was tested. Which survival did it give?
A: 124%

Q: With `Cc1ccc(C)c(N2CCN(C(=O)CSCc3ccccc3Cl)CC2)c1` as the compound, how does the survival read?
A: 82%

Q: `NC(=O)CSc1nc2ccc(NC(=O)COc3ccccc3)cc2s1` was tested. Which survival did it give?
A: 86%

Q: How did the survival turn out when `N=c1nc(SCCC(=O)O)ss1` was run?
A: 112%

Q: For `CCOc1ccc(C(=O)/C=C/c2cn(CC(O)CN3CCCCCC3)c3ccccc23)cc1` (centres undefined), which survival is on record?
A: 26% (active)

Q: How did the survival turn out when `O=C(Cn1ncc2c([nH]c3ccccc32)c1=O)NCc1cccc(Cl)c1` was run?
A: -3% (active)

Q: With `Cc1cccc(CNS(=O)(=O)c2ccc3[nH]c(=O)ccc3c2)c1` as the compound, how does the survival read?
A: 124%

Q: How did the survival turn out when `CCCCn1cc(S(=O)(=O)c2ccc(CC)cc2)c(=O)c2cc(F)c(N3CCOCC3)cc21` was run?
A: 73%

Q: How did the survival turn out when `CCCCOc1ccccc1CC1C(=O)Nc2ccc(Br)cc21` (centres undefined) was run?
A: 3% (active)

Q: For `CC(C)(C)OC(=O)N1CCC(c2nnc(SCc3ccccc3Cl)o2)CC1`, which survival is on record?
A: -2% (active)

Q: With `CCc1ccccc1NC(=O)CSc1nnc2ccc3ccccc3n12` as the compound, how does the survival read?
A: 80%

Q: How did the survival turn out when `CCOC(=O)c1c(Nc2cccc(C)c2)nnc(-c2ccccc2)c1-c1ccccc1` was run?
A: 0% (active)

Q: For `CN(C)c1ccc(C(CNS(=O)(=O)c2ccc(F)cc2)N2CCc3ccccc32)cc1` (centres undefined), which survival is on record?
A: 0% (active)

Q: `Cc1cccc(C)c1NC(=O)CSc1nc2ncccc2o1` was tested. Which survival did it give?
A: 63%

Q: Which survival does the source give for `COC(=O)c1ccc(NC(=O)CC2C(=O)N(c3cccc(OC)c3)C(=O)N2C(C)C)cc1` (centres undefined) here?
A: 78%

Q: Which survival does the source give for `CCCCOc1ccc(C(=O)N(Cc2nc(-c3ccc(Cl)cc3)no2)C(C)C)cc1` here?
A: 85%

Q: Which survival does the source give for `COc1ccc(OC)c(S(=O)(=O)Nc2cc3c(C(C)=O)c(C)oc3c3ccccc23)c1` here?
A: 69%

Q: With `CCCCCn1c(-c2ccc(OC)c(OC)c2)nc2ccccc21` as the compound, how does the survival read?
A: 1% (active)

Q: With `CCOC(=O)c1c(S(=O)(=O)N2CCCC(C(=O)N3CCN(c4cc(C)ccc4C)CC3)C2)c(C)n(C)c1C` (centres undefined) as the compound, how does the survival read?
A: 72%

Q: `Clc1cccc(C2=NC(c3cccs3)=Nc3ccc(Br)cc3N2)c1` was tested. Which survival did it give?
A: 79%

Q: For `Clc1ccc(CCNC(c2ccc(Cl)cc2)c2nnc(-c3ccccc3)o2)cc1` (centres undefined), which survival is on record?
A: 86%

Q: Which survival does the source give for `Cc1ccccc1C(=O)Nc1cccc(OCc2cc(=O)n3cccc(C)c3n2)c1` here?
A: 90%

Q: `Cc1cccc(NC(=O)CSc2nnc(C)c(=O)[nH]2)c1` was tested. Which survival did it give?
A: 101%

Q: `CCCSc1nnc2n(-c3cccc(C)c3)c(=O)c3c4c(sc3n12)CCCC4` was tested. Which survival did it give?
A: 2% (active)

Q: For `CCc1ccc(C2c3c(-c4cc(C)ccc4O)n[nH]c3C(=O)N2CCO)cc1` (centres undefined), which survival is on record?
A: 78%

Q: `CCCCN(CC)CCCNC(=O)c1c(C)oc2ncnc(N3CCOCC3)c12` was tested. Which survival did it give?
A: 14% (active)

Q: For `CCCCN(CC)c1nc(-c2ccccc2F)nc2ccccc12`, which survival is on record?
A: 71%

Q: Which survival does the source give for `FC(F)(F)c1ccc2c(c1)ncc1c(-c3ccccc3)nn(-c3ccccc3)c12` here?
A: 125%

Q: With `CCOCCCn1c(SCC(=O)OCC)nc2c(sc3ccccc32)c1=O` as the compound, how does the survival read?
A: 136%

Q: With `CCCCNC(=O)c1ccc(-c2nc(CS(=O)(=O)c3ccc(C)cc3)c(C)o2)cc1` as the compound, how does the survival read?
A: 83%

Q: `CCOC(=O)C1CCN(c2cc(C)nc3c(-c4ccccc4OC)c(C)nn23)CC1` was tested. Which survival did it give?
A: 82%

Q: Which survival does the source give for `COc1cccc(CC(=O)Nc2ccc(-c3nc4ccccc4s3)cc2Cl)c1` here?
A: 73%

Q: `COc1ccc(-n2c(-c3ccco3)nc3c(cnn3-c3ccc(Cl)cc3)c2=O)cc1` was tested. Which survival did it give?
A: 90%

Q: For `Cc1ccc(C2c3c(-c4ccccc4O)n[nH]c3C(=O)N2CCc2ccccc2)cc1` (centres undefined), which survival is on record?
A: 58%

Q: How did the survival turn out when `Cc1ccc(-n2c(C)cc(CO)c2C)cc1` was run?
A: 100%

Q: Which survival does the source give for `O=C(CN1C2=NCCN2c2ccccc21)C12CC3CC(CC(C3)C1)C2` here?
A: 98%

Q: Which survival does the source give for `COc1ccc(-c2ccc(-c3noc(-c4cc(OC)cc(OC)c4)n3)c(OC)n2)cc1` here?
A: 49%

Q: For `Cc1nc2ccn(Cc3cccs3)c(=O)c2cc1C(=O)NCc1ccc(Br)cc1`, which survival is on record?
A: 82%

Q: `CCc1cccc(NC(=O)C2CCN(S(=O)(=O)c3cccc(-c4noc(C)n4)c3)CC2)c1` was tested. Which survival did it give?
A: 80%

Q: Which survival does the source give for `COc1cc2nc(SCC(=O)Nc3c(C)cc(C)cc3C)n3nc(CCn4c(C)nc5ccccc54)nc3c2cc1OC` here?
A: 91%

Q: `CC(C)OC(=O)Cn1c(C2CC2)nc2ccccc2c1=O` was tested. Which survival did it give?
A: 115%

Q: For `COc1ccc(N2CCN(c3oc(/C=C/c4cccc(OC)c4)nc3C#N)CC2)cc1`, which survival is on record?
A: 83%

Q: With `Cc1ccc(OCC(=O)Nc2nnc(S(=O)(=O)N3CCc4ccccc43)s2)cc1` as the compound, how does the survival read?
A: 24%

Q: How did the survival turn out when `CCOc1ccc(CCNC(=O)c2csc3c2CCCCC3)cc1` was run?
A: 81%

Q: Which survival does the source give for `Cc1cccc(OCC(=O)N(Cc2cccs2)c2ccc(Cl)cc2)c1C` here?
A: 79%

Q: With `CCN1CCN(c2ncc3c(n2)CCN(Cc2ccccc2C)C3)CC1` as the compound, how does the survival read?
A: -3% (active)

Q: `Cc1cc(C)cc(-n2c(C)nc3cc(C(=O)NCc4ccc(F)cc4)ccc32)c1` was tested. Which survival did it give?
A: 138%

Q: `CCCc1cc(=O)oc2cc(C)c3c(-c4ccccc4)c(C)oc3c12` was tested. Which survival did it give?
A: 0% (active)

Q: `COc1ccc(-c2cc(C(=O)Oc3ccccc3)c3cc(C)ccc3n2)cc1` was tested. Which survival did it give?
A: 11%

Q: With `COc1ccc(C2C(C(=O)Nc3ccc(C)cc3C)=C(C)Nc3nc4ccccc4n32)c(OC)c1` (centres undefined) as the compound, how does the survival read?
A: 65%

Q: How did the survival turn out when `CCc1ccc(-n2c(=O)c3c(C)c(C(=O)N(C)C)sc3n(Cc3cccc(C)c3)c2=O)cc1` was run?
A: 80%

Q: How did the survival turn out when `CCOC(=O)c1cc(-c2ccccc2)n(CCC(=O)NCCc2ccccc2)c1C` was run?
A: -2% (active)

Q: For `COc1ccc(C)c2sc(N3CCN(C(=O)c4cccc(F)c4)CC3)nc12`, which survival is on record?
A: 133%

Q: Which survival does the source give for `Cc1ccc(NC(=O)CSc2nc3n[nH]c(C)c3c(=N)n2-c2cccc(C)c2)cc1` here?
A: -6% (active)

Q: For `COc1ccc(OC)c(C2c3c(-c4ccc(Br)cc4)n[nH]c3C(=O)N2c2ccc(Cl)cc2)c1` (centres undefined), which survival is on record?
A: 77%

Q: `COc1cccc(/C=C(\C#N)c2nc3ccc(C)cc3[nH]2)c1` was tested. Which survival did it give?
A: 53%

Q: Which survival does the source give for `COc1ccc(CC(=O)Nc2sc3c(c2C(=O)Nc2cccc(C)c2)CCCCC3)cc1` here?
A: 63%

Q: How did the survival turn out when `N=c1n(CCN2CCCCC2)c2ccccc2n1CC(O)COc1ccccc1` (centres undefined) was run?
A: 144%

Q: Which survival does the source give for `Cc1cccc(N2CCN(C(=O)c3ccc4c(Cl)c5c(nc4c3)CCCC5)CC2)c1C` here?
A: 88%

Q: Which survival does the source give for `N#Cc1ccccc1CN1C(=O)c2ccccc2Sc2ccc(C(=O)OCc3ccco3)cc21` here?
A: 85%

Q: `CCOC(=O)c1sc(NC(=O)c2c(-c3ccccc3)c(-c3ccccc3)nn(C)c2=O)nc1C` was tested. Which survival did it give?
A: 71%

Q: `O=C(CCC1N=C2c3ccccc3N=C(SCc3ccccc3F)N2C1=O)NCc1ccc(F)cc1` (centres undefined) was tested. Which survival did it give?
A: 73%

Q: How did the survival turn out when `CCCn1cc(S(=O)(=O)c2ccc(CC)cc2)c(=O)c2cc(F)c(N(CC)CC)cc21` was run?
A: 68%

Q: How did the survival turn out when `COc1ccc(-n2ccnc(NCCc3ccc(Cl)cc3)c2=O)cc1OC` was run?
A: 47%

Q: With `Cc1ccccc1NC(=O)C(Cc1ccccc1)N1Cc2ccccc2C1=O` (centres undefined) as the compound, how does the survival read?
A: 76%

Q: `COc1ccc(-c2cc(C)no2)cc1S(=O)(=O)N1CC(C)Oc2ccccc21` (centres undefined) was tested. Which survival did it give?
A: -6% (active)

Q: How did the survival turn out when `CCCOCc1cc(CN2CCN(c3ccccc3OC)CC2)c(O)c2ncccc12` was run?
A: 99%

Q: `COc1ccc(-c2onc(C)c2C)cc1S(=O)(=O)N1CCc2ccccc21` was tested. Which survival did it give?
A: 1% (active)

Q: Which survival does the source give for `CC(=O)N1CCN(C(=O)C(=O)Nc2c3c(nn2-c2ccc(Cl)cc2)CSC3)CC1` here?
A: -3% (active)

Q: `COc1ccccc1NC(=O)c1c(C)cc(C)nc1SCC(=O)Nc1ccc(C)c(C)c1` was tested. Which survival did it give?
A: 81%

Q: For `O=S1(=O)C=C(Sc2nnnn2-c2ccccc2)c2ccccc21`, which survival is on record?
A: -1% (active)

Q: With `COc1cc(C(=O)N2CC(=O)Nc3ccc(C)cc3C2c2ccc(F)cc2)cc(OC)c1OC` (centres undefined) as the compound, how does the survival read?
A: 147%

Q: `Cc1ccc(-c2nc3c(c(SCc4ccc(Br)cc4)n2)Cc2c(CO)cnc(C)c2O3)cc1` was tested. Which survival did it give?
A: 81%

Q: With `O=C(Cn1ccc2cc(S(=O)(=O)N3CCCCCC3)ccc21)NCc1ccccc1Cl` as the compound, how does the survival read?
A: 73%

Q: Which survival does the source give for `Fc1ccc(-c2nc(-c3cccs3)c(-c3cccs3)[nH]2)cc1` here?
A: 79%

Q: How did the survival turn out when `CCCCN(CCCNC(=O)c1c(C)oc2nc[nH]c(=O)c12)Cc1ccccc1` was run?
A: 71%

Q: How did the survival turn out when `CCn1ccc2cc(S(=O)(=O)N3CCCN(C(=O)NCC(=O)OC)CC3)ccc21` was run?
A: 128%
